The whole screen tested about 340,000 compounds, of which about 1,800 (0.53%) were called active.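 The calls were made as follows: active = activation over 3 SD above normal in the single-dose calcium agonist read (cut at about 30% in these data); inactive = the rest.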 The list comes from a sample in which actives are over-represented; it also holds similar structures and randomly drawn compounds.
Biological target: D(2) dopamine receptor (Homo sapiens) (UniProt P14416)
Test: HTS Assay for Allosteric Agonists of the Human D2 Dopamine Receptor: Primary Screen for Agonists; also: 0% is about no effect
Details: HEK293 T-REx D2 cells, calcium flux agonist mode; at 2 µM; hits give high values
Procedure, shortened: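 Agonism scored from kinetic calcium signal (1 read/sec, 180 s) following compound pin transfer, after a 10 s baseline. Cells: HEK293 Trex line expressing inducible D2 receptor coupled to calcium, dye-loaded after overnight culture at 30 C.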

D(2) dopamine receptor (Homo sapiens), sequence (P14416 whole entry, looked up): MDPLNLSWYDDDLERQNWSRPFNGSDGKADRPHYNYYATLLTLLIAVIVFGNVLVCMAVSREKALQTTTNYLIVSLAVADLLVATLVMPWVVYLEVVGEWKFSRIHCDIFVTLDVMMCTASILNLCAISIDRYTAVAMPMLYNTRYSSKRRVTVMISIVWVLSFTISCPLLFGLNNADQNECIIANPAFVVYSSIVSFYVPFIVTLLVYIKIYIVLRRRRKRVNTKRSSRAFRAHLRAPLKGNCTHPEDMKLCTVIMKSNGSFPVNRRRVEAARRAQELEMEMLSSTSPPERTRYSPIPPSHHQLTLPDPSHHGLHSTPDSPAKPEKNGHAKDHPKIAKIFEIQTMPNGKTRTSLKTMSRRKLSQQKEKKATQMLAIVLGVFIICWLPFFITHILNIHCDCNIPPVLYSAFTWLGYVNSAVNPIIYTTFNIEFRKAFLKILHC

| Structure (SMILES) | activation |
| --- | --- |
| CCc1ccccc1NC(=O)Cc1ccc(NC(=O)N2CCCCc3ccccc32)cc1 | 0.173% (inactive) |
| COc1ccc(OC)c(-c2noc(N3CCN(c4cc(Cl)ccc4C)CC3)n2)c1 | 0.838% (inactive) |
| Cc1ccc2[nH]c(=O)c(CN3CCCCC3)c(-c3ccccc3)c2c1 | 16.6% (inactive) |
| O=[N+]([O-])c1ccc(C=Nc2ccc(Cl)cc2Cl)s1 | 33.6% (active) |
| COc1cccc(CNC(=O)C(=O)NCC(c2cccs2)S(=O)(=O)c2ccccc2)c1 (configuration not stated) | 17.6% (inactive) |
| Cc1ccccc1Nc1nc(N)nc(CSc2nnc3ccccn23)n1 | 0.185% (inactive) |
| Cc1ccc(C)c(N2CCN(C(=O)Cn3nc(C)c4sc5ccccc5c4c3=O)CC2)c1 | -0.843% (inactive) |
| CCOCCCn1c(SCC(=O)Nc2ccc(CC)cc2)nc2ccccc2c1=O | 0.545% (inactive) |
| O=C(C1CCN(Cc2ccc(Cl)cc2)CC1)N1CCN(Cc2ccc3c(c2)OCO3)CC1 | 0.973% (inactive) |
| Cc1ccc(Cl)cc1NC(=O)CSc1nccn1C | -0.262% (inactive) |
| COc1cc2[nH]c(=S)n(CCN3CCCCC3C)c(=O)c2cc1OC (configuration not stated) | 1.14% (inactive) |
| O=C(NCCc1ccc(Cl)cc1)c1ccc2c(c1)N(Cc1ccc(F)cc1)C(=O)CS2 | -0.585% (inactive) |
| CC(C)c1ccc(C2CC(=O)N3CN(C4CCCCC4)CSC3=C2C#N)cc1 (configuration not stated) | 0.111% (inactive) |
| CNCC(O)c1ccc(O)c(O)c1 (configuration not stated) | 64.9% (active) |
| Cc1ccc(OCC(O)CN2CCN(CC(O)COc3ccc(C)cc3Cl)CC2)c(Cl)c1 (configuration not stated) | 0.53% (inactive) |
| O=C(/C=C(O)/C=C/c1ccc(O)cc1)/C=C/c1ccc(O)cc1 | 57.4% (active) |
| Cc1ccccc1Nc1nc(N)nc(CSc2ccccc2)n1 | 0.151% (inactive) |
| CCCCNC(=O)CSc1nc2cc3c(cc2c(=O)n1CCCCCC(=O)NCc1ccc2c(c1)OCO2)OCO3 | 0.322% (inactive) |
| O=S(=O)(c1ccc(OCC(O)CN2CCN(c3ccccc3Cl)CC2)cc1)N1CCOCC1 (configuration not stated) | -0.884% (inactive) |
| CC(CCc1ccccc1)NC(=O)c1cnc(Cl)c(Cl)c1 (configuration not stated) | -0.256% (inactive) |
| Cc1ccc2c(=O)oc(N(C)C)nc2c1 | -0.369% (inactive) |
| COc1ccccc1CN1CCC(CNC(=O)c2cnn(-c3ccccc3Cl)c2C2CCN(C(=O)OC(C)(C)C)CC2)CC1 | 3.36% (inactive) |

| Structure (SMILES) | activation |
| --- | --- |
| COc1cc(OC)c2ccc(=O)oc2c1C(CCN1CCN(c2ccccc2)CC1)c1ccc2c(c1)OCO2 (configuration not stated) | 78.4% (active) |
| COc1cccc(NC(=O)N2CCN(C(=O)c3nsc4ccccc34)CC2)c1 | -0.159% (inactive) |
| O=C(NCc1ccccc1Cl)c1ccc2c(=O)n(CC3CCCO3)c(=S)[nH]c2c1 (configuration not stated) | -2.85% (inactive) |
| CCn1c(=O)n(CC)c2cc(N3CCCC3)c(NC(=O)c3ccccc3Br)cc21 | 36.9% (active) |
| Cc1ccc(CN2CCN(/N=C/c3ccco3)CC2)c(C)c1 | 0.881% (inactive) |
| CCCN(CCC)C(=O)C1CCCN(c2ncnc3c2nc2n3CCCCC2)C1 (configuration not stated) | 0.0903% (inactive) |
| COc1ccccc1NC(=O)CSc1oc(-c2ccco2)nc1S(=O)(=O)c1ccc(Br)cc1 | -0.604% (inactive) |
| COc1ccc(C2=NC(c3ccncc3)=Nc3ccc(Br)cc3N2)cc1 | 2.06% (inactive) |
| CCn1c2ccccc2c2nnc(SCC(=O)O)nc21 | -0.808% (inactive) |
| COc1ccc(C(=O)N[C@H](C(=O)NCc2ccccc2)C(C)C)cc1 | -0.577% (inactive) |
| Cc1c(CC(=O)N2CCN(C(=O)C3COc4ccccc4O3)CC2)c(=O)oc2c(O)c(O)ccc12 (configuration not stated) | 86.6% (active) |
| CC(C)CCN1CCN(Cc2ccc(C(F)(F)F)cc2)CC1CCO (configuration not stated) | -0.55% (inactive) |
| CCc1ccc(Sc2cc(C(=O)NCCCOC(C)C)c3ccccc3n2)cc1 | 0.0547% (inactive) |
| Cc1ccccc1C(=O)N(Cc1ccc(N(C)C)cc1)CC1CCCO1 (configuration not stated) | -0.0491% (inactive) |
| O=C(NCCCN1CCN(c2ccccc2F)CC1)C1CCC(=O)N1C1CCCCC1 (configuration not stated) | 68.8% (active) |
| Cc1nc2c(c(=O)n1Cc1ccco1)c1nc3ccccc3nc1n2Cc1ccccc1 | -0.619% (inactive) |
| CS(=O)(=O)N1CCC(C(=O)N2CCN(c3ccccc3)CC2)CC1 | 6.31% (inactive) |
| O=C(c1ccc2ccccc2n1)N1CCN(c2ccccc2Cl)CC1 | 1.21% (inactive) |
| Cc1ccccc1CNC(=O)C(=O)NCC(c1cccs1)S(=O)(=O)c1cccs1 (configuration not stated) | 0.367% (inactive) |
| Cc1nc2nc(SCC(=O)NC3CCC(C)CC3)nn2c(C)c1Cc1ccccc1Cl (configuration not stated) | -0.0264% (inactive) |
| Cn1c2ccccc2c2c(C(=O)N3CCN(c4ccc(F)cc4)CC3)cn(C3CCCC3)c(=O)c21 | 0.715% (inactive) |
| O=C(c1ccc2c(c1)N(Cc1ccccc1)C(=O)c1ccccc1S2(=O)=O)N1CCCC1 | 1.63% (inactive) |

| Structure (SMILES) | activation |
| --- | --- |
| COc1cccc(CNc2nccn(-c3ccc(OC)c(OC)c3)c2=O)c1 | 0.433% (inactive) |
| COc1ccc(CCNC(=O)c2cc(=O)c3c(C)cc(C)cc3o2)cc1OC | -0.676% (inactive) |
| COc1cccc(OCc2cc(C(=O)N3CCN(C(=O)c4ccco4)CC3)no2)c1 | -0.444% (inactive) |
| CCc1cccc(CC)c1NC(=O)Cn1c(=O)c(-c2cc(C)ccc2NC(C)=O)nc2ccccc21 | 0.924% (inactive) |
| CC(CCc1ccc(O)cc1)NCc1ccc(Cl)cc1Cl (configuration not stated) | 32.8% (active) |
| CC(C)c1ccc(OCC(O)CN2CCN(c3ccccn3)CC2)cc1 (configuration not stated) | 66.2% (active) |
| Cc1nc2ccc(S(=O)(=O)NC(C(=O)NCc3ccccc3Cl)C(C)C)cc2s1 (configuration not stated) | -0.364% (inactive) |
| Cn1c(CCN2CCCCCC2)nc2cc(NC(=O)Nc3ccccc3)ccc21 | 1.58% (inactive) |
| O=C(/C=C/c1ccccc1)N1CCN(Cc2cc(=O)n3nc(-c4ccccc4F)sc3n2)CC1 | 0.305% (inactive) |
| CC(=O)N1CCCc2cc(S(=O)(=O)Nc3ccc(Cl)cc3F)ccc21 | 0.983% (inactive) |
| CCCN(CCC)c1nc2c(C)cccn2c(=O)c1/C=C1/SC(=S)N(Cc2ccco2)C1=O | 9.37% (inactive) |
| COc1cc(NS(=O)(=O)c2ccc3c(c2)OCC(C(=O)N2CCCC2)O3)cc(OC)c1 (configuration not stated) | 0.531% (inactive) |
| COc1cccc(OC)c1OCCN1CCN(C(=O)c2ccco2)CC1 | 87.8% (active) |
| OC(COc1cccc2ccccc12)CN1CCN(c2ccccn2)CC1 (configuration not stated) | 66.3% (active) |
| O=[N+]([O-])c1ccc(N2CCN(CC(O)COc3ccccc3)CC2)cc1 (configuration not stated) | -0.607% (inactive) |
| CC1CCN(S(=O)(=O)c2ccc3c(c2)N(CC(=O)NCc2ccccc2Cl)C(=O)CO3)CC1 | -0.934% (inactive) |
| COc1ccccc1CNC(=O)CCn1c(=O)c2ccccc2n(CC(=O)Nc2ccc(Br)cc2F)c1=O | -0.617% (inactive) |
| O=C(CN1CCN(c2ccccc2)CC1)Nc1ccc(F)cc1 | 19.7% (inactive) |
| Cc1ccc(-n2c(SCC(=O)Nc3cccc(F)c3)nc3c(oc4ccccc43)c2=O)cc1C | 2.59% (inactive) |
| CC1CCCCN1S(=O)(=O)c1ccc(F)c(C(=O)Nc2ccccc2C(F)(F)F)c1 (configuration not stated) | 0.192% (inactive) |
| Cc1ccccc1CNC(=O)C1CCCN(S(=O)(=O)N(C)c2ccc(F)cc2)C1 (configuration not stated) | -0.556% (inactive) |
| COc1ccc(N2CCN(Cc3cc(=O)oc4ccc5ccccc5c34)CC2)cc1 | 48.7% (active) |

| Structure (SMILES) | activation |
| --- | --- |
| CCc1ccc(CN(Cc2ccco2)C(=O)c2ccccc2Cl)cc1 | 0.564% (inactive) |
| O=C(CN1CCCCCC1)Nc1ccc(S(=O)(=O)N2CCCCC2)cc1 | -2.81% (inactive) |
| COc1ccccc1-c1cc2nc(C)c(CCC(=O)O)c(C)n2n1 | 0.732% (inactive) |
| O=C(NCc1cccs1)C1CCN(S(=O)(=O)c2ccc(Cl)cc2)CC1 | 0.13% (inactive) |
| O=C(CSC1CC(=O)N(CCc2ccccc2)C1=O)Nc1ccc(Cl)cc1 (configuration not stated) | 49.2% (active) |
| c1ccc2cc3[nH]c(CN4CCCCC4)nc3cc2c1 | 39.6% (active) |
| Cn1c(C(=O)NCCc2ccsc2)cc2c(=O)n(C)c3ccccc3c21 | 0.0188% (inactive) |
| O=C(CN1CCN(C/C=C/c2ccccc2)CC1)Nc1ccc(F)cc1F | 0.754% (inactive) |
| Cc1cc(=O)c2cc(C(=O)Nc3cccc(C)c3C)ccc2[nH]1 | 1.06% (inactive) |
| COc1cccc(C(=O)NCc2ccc3c(c2)CCN3C(=O)c2ccncc2)c1 | -0.0874% (inactive) |
| CN1C(=O)c2[nH]nc(-c3ccc(F)cc3)c2C1c1ccccn1 (configuration not stated) | 1.23% (inactive) |
| COc1cccc(NC(=O)N(Cc2cn(C)c3ccccc23)C2CCCCCC2)c1 | 0.628% (inactive) |
| CC(C)c1ccc(OCC(O)Cn2cnc3ccccc32)cc1 (configuration not stated) | 1.03% (inactive) |
| Cc1ccc(C)c(N2CCN(Cc3nnc(-c4ccccc4)o3)CC2)c1 | 0.463% (inactive) |
| O=C(CN1CCN(c2ccccc2F)CC1)c1ccc2c(c1)OCO2 | 34.1% (active) |
| CCOc1cccc(CC(=O)N2CCc3c([nH]c4ccccc34)C2c2ccc(F)cc2)c1OCC (configuration not stated) | -0.484% (inactive) |
| O=C(Nc1ccc(F)cc1F)N1CCCN(CCOc2ccccc2)CC1 | 41.8% (active) |
| O=C(CSc1n[nH]c(=O)n1-c1ccccc1)Nc1ccccc1C(F)(F)F | 0.222% (inactive) |
| O=C(CN1CCN(c2ccccn2)CC1)NCc1cccs1 | 18.2% (inactive) |
| CCO[C@@H]1OC(C(=O)NCc2nc3ccccc3[nH]2)=C[C@H](C2CCCCC2)[C@H]1CCCO | -0.239% (inactive) |
| Cc1ccccc1C(=O)Nc1cc(C)c(O)c(-c2nc3ccccc3o2)c1 | -0.387% (inactive) |

Source: PubChem BioAssay AID485358 (National Center for Advancing Translational Sciences (NCATS), 2010)
